# Measured values published in PubChem BioAssay AID434962 (The Scripps Research Institute Molecular Screening Center, 2010).
# Out of some 320,000 compounds screened, about 1,300 (0.41%) were called active.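 The calls were made as follows: active = percent inhibition above the average of all tested compounds plus 3 SD, set per screening campaign (cut at about 16% in these data); inactive = the rest.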 The sample as a whole holds a higher share of actives than the screen did.
# Target: Insulin-degrading enzyme (Homo sapiens) (UniProt P14735)
# Sequence (P14735 whole entry, looked up): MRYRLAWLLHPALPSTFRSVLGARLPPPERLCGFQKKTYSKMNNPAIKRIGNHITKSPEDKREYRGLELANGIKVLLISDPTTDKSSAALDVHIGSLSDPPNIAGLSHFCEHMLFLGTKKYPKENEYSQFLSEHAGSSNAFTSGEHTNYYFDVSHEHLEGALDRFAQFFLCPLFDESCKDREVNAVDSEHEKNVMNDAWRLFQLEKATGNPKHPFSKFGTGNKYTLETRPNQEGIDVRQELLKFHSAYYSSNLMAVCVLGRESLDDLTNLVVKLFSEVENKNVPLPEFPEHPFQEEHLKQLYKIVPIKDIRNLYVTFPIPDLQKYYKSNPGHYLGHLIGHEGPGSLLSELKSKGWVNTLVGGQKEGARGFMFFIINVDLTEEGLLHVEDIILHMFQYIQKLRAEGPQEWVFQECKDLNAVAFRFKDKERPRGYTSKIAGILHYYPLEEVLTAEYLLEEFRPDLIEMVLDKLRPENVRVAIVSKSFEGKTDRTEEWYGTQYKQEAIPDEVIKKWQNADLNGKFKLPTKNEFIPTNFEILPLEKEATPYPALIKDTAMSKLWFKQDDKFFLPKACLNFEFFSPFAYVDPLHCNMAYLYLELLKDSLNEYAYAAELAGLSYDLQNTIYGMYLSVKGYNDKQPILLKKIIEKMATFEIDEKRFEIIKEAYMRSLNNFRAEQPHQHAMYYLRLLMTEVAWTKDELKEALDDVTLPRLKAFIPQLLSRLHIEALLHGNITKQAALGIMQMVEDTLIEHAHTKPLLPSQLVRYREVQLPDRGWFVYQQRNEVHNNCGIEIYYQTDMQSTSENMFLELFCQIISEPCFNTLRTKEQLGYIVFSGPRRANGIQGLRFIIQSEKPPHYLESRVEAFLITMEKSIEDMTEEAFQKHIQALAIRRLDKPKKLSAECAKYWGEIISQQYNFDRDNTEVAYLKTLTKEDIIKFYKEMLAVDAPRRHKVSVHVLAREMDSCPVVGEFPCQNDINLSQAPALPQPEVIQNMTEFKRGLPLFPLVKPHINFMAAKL
# Experiment: human IDE inhibitors in live cells, primary screen, fluorescence polarization, HEK cells, FAbetaB substrate (AID 434962);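 also: IDE supplied by intact live HEK cells; FP after avidin binding of uncleaved biotin substrate so inhibition keeps polarization high; 0% = DMSO wells and 100% = 60 µM reference IDE inhibitor Ii1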
# Conditions: FAbetaB cleavage, at 5.59 µM, stronger effect = higher value
row,Compound,inhibition
1,COc1cc(/C=C2\C(=N)N3N=C(CC(=O)N4CCOCC4)SC3=NC2=O)cc(OC)c1OC,-4.67% (inactive)
2,CCCCN(C1CCS(=O)(=O)C1)S(=O)(=O)c1ccc(C(C)C)cc1 (stereo not drawn),5.43% (inactive)
3,O=C(NNC(=O)c1ccc(-c2ccccc2)cc1)Nc1ccccc1,2.17% (inactive)
4,CN1C(C)(C)CC(NC(=O)CCC(=O)NC2CC(C)(C)N(C)C(C)(C)C2)CC1(C)C,0.6% (inactive)
5,CCOc1ccc(C2=CC(c3ccccc3)n3ncnc3N2)cc1 (stereo not drawn),7.53% (inactive)
6,NC(=O)c1c(Nc2nc3c(F)cccc3s2)sc2c1CCCC2,24.3% (active)
7,Cc1ccccc1CN(c1ccc(C(=O)NCC2CCCO2)cc1)S(C)(=O)=O (stereo not drawn),10.1% (inactive)
8,N#C/C(=C\c1ccc(-c2cccc([N+](=O)[O-])c2)o1)C(=O)NCCN1CCOCC1,-0.08% (inactive)
9,Cc1cc2[nH]ncc2cc1NC(=S)NC(=O)c1ccccc1,-2.99% (inactive)
10,COc1ccccc1N(C)C(=O)c1cc(S(=O)(=O)N2CCc3ccccc32)cn1C,-0.28% (inactive)
11,COc1ccc(N2CCN(Cc3ccc(Br)s3)CC2)cc1,-4.53% (inactive)
12,CCCCc1cc(=O)oc2c(C)c(OCC(=O)N3CCC(C(N)=O)CC3)ccc12,21.3% (active)
13,CNC[C@H]1Oc2c(NC(=O)C3CCCCC3)cccc2C(=O)N([C@H](C)CO)C[C@@H]1C,8.42% (inactive)
14,Cc1cc(C(C)(C)C)oc1C(=O)N(CC(=O)NC1CCCC1)Cc1ccc(Cl)cc1,6.17% (inactive)
15,CN1CCNC(=O)C1CC(=O)NCCC1=CCCCC1 (stereo not drawn),1.39% (inactive)
16,N#C/C(=C/c1ccc(N2CCOCC2)o1)C(=O)N1CCOCC1,14.4% (inactive)
17,O=C1CCN(CCCc2ccccc2)CCN1CCO,9.53% (inactive)
18,CCOc1ccc(NC(=O)c2ccc(NC(=O)C3CCCO3)cc2)cc1 (stereo not drawn),3.26% (inactive)
19,CCN1CCCC1CNc1ncnc2c1[nH]c1ccc(F)cc12 (stereo not drawn),17% (active)
20,O=C(O)c1ccccc1CSc1nc2ccccc2s1,-2.6% (inactive)
21,CCN(CCCNC(=O)c1ccc2c(c1)NC(=O)CN2C)c1cccc(C)c1,2.85% (inactive)
22,COc1ccc(N2CCN(C(=O)/C(C#N)=C/c3ccccc3)CC2)cc1,17.7% (active)

row,Compound,inhibition
1,Cc1ccc(Cn2cc(C(=O)NN)c(=O)c3ccc(F)cc32)cc1,0.01% (inactive)
2,CC(C(=O)c1ccc(-c2ccccc2)cc1)[n+]1cccc(Br)c1 (stereo not drawn),23.5% (active)
3,CCOC(=O)CNc1nc(Cl)nc(Nc2ccc(OC)cc2OC)n1,-1.6% (inactive)
4,CCCC(=O)Nc1c(O)c2ccccc2[nH]c1=O,20.6% (active)
5,CN(C1CCS(=O)(=O)C1)S(=O)(=O)c1ccc2ccccc2c1 (stereo not drawn),5.04% (inactive)
6,COc1ccc(N2C(=O)/C(=C\c3ccco3)N=C2SCC(N)=O)cc1Cl,6.2% (inactive)
7,Cc1nn(C)cc1C(=O)Nc1ccccc1Br,2.37% (inactive)
8,Clc1ccccc1-c1cc(COc2ccc3ccccc3c2)no1,3.18% (inactive)
9,Cc1cccc2sc(N(CCCN(C)C)C(=O)CCS(=O)(=O)c3ccccc3)nc12,1.58% (inactive)
10,Cc1cc(OCCCC(=O)NCCN2C(=O)S/C(=C\c3cccnc3)C2=O)ccc1Cl,3.84% (inactive)
11,CC(=O)CC(CC(=O)NC1CCCCC1)c1ccccc1 (stereo not drawn),-6.38% (inactive)
12,COc1ccc2nc3n(c(=O)c2c1)-c1ccc(Cl)cc1C(=O)NC3Cc1ccccc1 (stereo not drawn),4.46% (inactive)
13,O=C(O)c1cc(S(=O)(=O)NC2CCCc3ccccc32)ccc1O (stereo not drawn),-0.45% (inactive)
14,CCOc1ccc(N(CC(=O)NCCOc2ccccc2OC)S(=O)(=O)c2ccccc2)cc1,4.02% (inactive)
15,O=C(c1cccnc1)N(c1cc2sc(=O)oc2c2ccccc12)S(=O)(=O)c1ccccc1,20.4% (active)
16,O=C(Nc1ccc(Sc2ccc(Br)cc2)cc1)c1ccco1,17.8% (active)
17,COc1ccc(NC(=O)C(C)SCc2ccccc2)cc1 (stereo not drawn),-4.67% (inactive)
18,CCOC(=O)c1c(C)n(C)c2ccc(OC)c(NS(=O)(=O)CC)c12,-2.79% (inactive)
19,Cc1ccc(C(=O)c2ccc(N3CCN(C)CC3)c([N+](=O)[O-])c2)cc1,-2.73% (inactive)
20,CC1(C)Cc2cccc(OCC(N)=O)c2O1,-2.75% (inactive)
21,O=C(C1=C[C@H](c2ccc(C(F)(F)F)cc2)C[C@H](OCc2ccc(CO)cc2)O1)N1CCN(Cc2ccccc2)CC1,-1% (inactive)
22,CN(C(=O)COC(=O)c1ccc(Br)o1)c1c(N)n(Cc2ccccc2)c(=O)[nH]c1=O,5.15% (inactive)

row,Compound,inhibition
1,N#Cc1c(N2CCCCC2)nc(N)c2c(N)nc(SCC(=O)O)cc12,7.07% (inactive)
2,O=C(Nc1ccccc1)N1CCN(C2c3ccccc3-c3ccccc32)CC1,0.11% (inactive)
3,Cc1ccc(NC(=S)NC(=O)c2ccc(-c3ccccc3)cc2)cc1,0.29% (inactive)
4,CN(c1ccccc1)c1ccc(/C=c2\s/c(=C(/C#N)C(=O)C(C)(C)C)n(Cc3ccco3)c2=O)cc1,31% (active)
5,CC(=O)Oc1cc2c(C(=O)NCCN3CCOCC3)c(C)oc2c2ccccc12,-2.28% (inactive)
6,COc1cccc(OC)c1C(=O)Nc1sc2c(c1C(N)=O)CCCC2,0.41% (inactive)
7,CCCC1CCC(=NNC(=S)NCCc2ccccc2)CC1 (stereo not drawn),1.89% (inactive)
8,O=C(Oc1c(-c2ccco2)oc2ccccc2c1=O)c1cccnc1,68.4% (active)
9,COc1ccccc1N(C)S(=O)(=O)c1ccc(C(=O)NC2CCCCCC2)cc1,-1.04% (inactive)
10,Cc1cccc(-n2c(Cc3cc(=O)[nH]c(=O)[nH]3)nnc2SC(C)C)c1,6.03% (inactive)
11,O=C(O)/C=C/c1ccc(OCCCF)cc1,-0.17% (inactive)
12,Cc1cc([N+](=O)[O-])c(N2CCC[C@@H]2C(=O)O)c([N+](=O)[O-])c1,3.34% (inactive)
13,COc1ccc(/C=C2\SC(=S)N(CCC(=O)Nc3cccc(C(=O)O)c3)C2=O)cc1OC,1.95% (inactive)
14,Oc1ccc(-c2onc3ccc(Cl)cc23)cc1,43.5% (active)
15,O=C(c1cccc(Br)c1)N1CCN(C2=NS(=O)(=O)c3ccccc32)CC1,-5.26% (inactive)
16,COc1ccccc1C(=O)OCC(=O)Nc1cccc(S(=O)(=O)NC2=NCCCCC2)c1,0.13% (inactive)
17,OC(c1nc2ccc(F)cc2[nH]1)C(O)c1nc2ccc(F)cc2[nH]1 (stereo not drawn),6.32% (inactive)
18,CN(C(=O)c1cccc(NC(=O)Cc2cccc([N+](=O)[O-])c2)c1)C1CCCCC1,-2.48% (inactive)
19,Cc1ccc(S(=O)(=O)N2CCN(C(=O)COC(=O)CNC(=O)c3ccc(C(C)(C)C)cc3)CC2)c(C)c1,1.73% (inactive)
20,Cc1c(NC(=O)C(C)OC(=O)c2cc3c4ccccc4n(C)c3s2)c(=O)n(-c2ccccc2)n1C (stereo not drawn),-0.34% (inactive)
21,CC(C)NC(=O)CSc1nnc(COc2ccccc2Cl)o1,-2.04% (inactive)
22,O=C(/C=C(O)/C=C/c1ccc(O)cc1)/C=C/c1ccc(O)cc1,138% (active)

row,Compound,inhibition
1,Cc1ccccc1Nc1nnc(SCC(=O)c2cc3ccccc3o2)s1,18.7% (active)
2,COc1ccc2c(-c3ccccc3)cc(SCC(=O)N(C)C3CCS(=O)(=O)C3)nc2c1 (stereo not drawn),-3.71% (inactive)
3,NC(=O)NC(=O)CSc1nc2cc([N+](=O)[O-])ccc2n1-c1cccc(C(F)(F)F)c1,-2.07% (inactive)
4,CC[C@H]1OC(=O)[C@H](C)[C@@H](O[C@H]2C[C@@](C)(OC)[C@@H](O)[C@H](C)O2)[C@H](C)[C@@H](O[C@@H]2O[C@H](C)C[C@H](N(C)C)[C@H]2O)[C@](C)(O)C[C@@H](C)[C@@H]2N[C@@H](COCCOC)O[C@H]([C@H]2C)[C@]1(C)O,-4.09% (inactive)
5,O=C(COc1ccc(S(=O)(=O)N2CCOCC2)cc1Cl)N1CCOCC1,0.54% (inactive)
6,CC(OC(=O)c1ccc2noc(-c3ccccc3)c2c1)C(N)=O (stereo not drawn),8.12% (inactive)
7,COc1ccc(OCCCn2cccc2/C=C2/C(=N)N3OC(C)=CC3=NC2=O)cc1,1.48% (inactive)
8,Brc1ccc(C2=CC(c3ccco3)n3ncnc3N2)cc1 (stereo not drawn),5.82% (inactive)
9,O=C(O)c1ccc2c(c1)C(=O)N(c1ccc(/C=C/C(=O)c3ccccc3)cc1)C2=O,11.8% (inactive)
10,O=C(/C=C/c1ccc(OCc2c(F)cccc2Cl)cc1)N1CCOCC1,21.1% (active)
11,N#C/C(=C\c1ccc(O)c(O)c1)C(=O)NCc1ccccc1,30.2% (active)
12,CC(=O)NCCc1ccc(S(=O)(=O)N(C)C2CCS(=O)(=O)C2)cc1 (stereo not drawn),-0.05% (inactive)
13,CC(=O)c1cc(NC(=O)c2ccccc2)c(=O)oc1/C=C/N(C)C,16.3% (active)
14,CCN1C(=S)N[C@@H](CCc2ccccc2)[C@H](C(=O)OC)[C@H]1C,0.06% (inactive)
15,COc1ccc(-c2onc3ccc(C(C)=O)cc23)cc1,-1.49% (inactive)
16,CCCNC(=O)CSc1nc(Cc2ccccc2)nc2ccccc12,4.52% (inactive)
17,Cc1ccccc1NC(=O)c1nn(-c2ccc(F)c(F)c2)ccc1=O,-4.03% (inactive)
18,Cc1cc(C(=O)NCCc2ccc(Cl)cc2)c(C)o1,-1.15% (inactive)
19,COCCN(Cc1nc(-c2ccc(C(F)(F)F)cc2)no1)C(C)C,1.82% (inactive)
20,CCc1nc(SCC(=O)NNC(=O)c2ccc(C)cc2)c2ccccc2n1,0.32% (inactive)
21,CCN(C(=O)CSc1nnnn1-c1ccc(OC)cc1)C1CCS(=O)(=O)C1 (stereo not drawn),-3.64% (inactive)
22,CC(C)C(=O)Nc1c(O)c2ccccc2[nH]c1=O,-1.36% (inactive)
